These results are taken from the supplement of paper PMC10849652.

Targets with a hit are over-represented here; the source holds about 8,800 in all. About 0.5% of all pairs of compound and target were hits. Values without a mark were called inactive.

Sequence of UniProt P35916 (P35916 whole entry, looked up): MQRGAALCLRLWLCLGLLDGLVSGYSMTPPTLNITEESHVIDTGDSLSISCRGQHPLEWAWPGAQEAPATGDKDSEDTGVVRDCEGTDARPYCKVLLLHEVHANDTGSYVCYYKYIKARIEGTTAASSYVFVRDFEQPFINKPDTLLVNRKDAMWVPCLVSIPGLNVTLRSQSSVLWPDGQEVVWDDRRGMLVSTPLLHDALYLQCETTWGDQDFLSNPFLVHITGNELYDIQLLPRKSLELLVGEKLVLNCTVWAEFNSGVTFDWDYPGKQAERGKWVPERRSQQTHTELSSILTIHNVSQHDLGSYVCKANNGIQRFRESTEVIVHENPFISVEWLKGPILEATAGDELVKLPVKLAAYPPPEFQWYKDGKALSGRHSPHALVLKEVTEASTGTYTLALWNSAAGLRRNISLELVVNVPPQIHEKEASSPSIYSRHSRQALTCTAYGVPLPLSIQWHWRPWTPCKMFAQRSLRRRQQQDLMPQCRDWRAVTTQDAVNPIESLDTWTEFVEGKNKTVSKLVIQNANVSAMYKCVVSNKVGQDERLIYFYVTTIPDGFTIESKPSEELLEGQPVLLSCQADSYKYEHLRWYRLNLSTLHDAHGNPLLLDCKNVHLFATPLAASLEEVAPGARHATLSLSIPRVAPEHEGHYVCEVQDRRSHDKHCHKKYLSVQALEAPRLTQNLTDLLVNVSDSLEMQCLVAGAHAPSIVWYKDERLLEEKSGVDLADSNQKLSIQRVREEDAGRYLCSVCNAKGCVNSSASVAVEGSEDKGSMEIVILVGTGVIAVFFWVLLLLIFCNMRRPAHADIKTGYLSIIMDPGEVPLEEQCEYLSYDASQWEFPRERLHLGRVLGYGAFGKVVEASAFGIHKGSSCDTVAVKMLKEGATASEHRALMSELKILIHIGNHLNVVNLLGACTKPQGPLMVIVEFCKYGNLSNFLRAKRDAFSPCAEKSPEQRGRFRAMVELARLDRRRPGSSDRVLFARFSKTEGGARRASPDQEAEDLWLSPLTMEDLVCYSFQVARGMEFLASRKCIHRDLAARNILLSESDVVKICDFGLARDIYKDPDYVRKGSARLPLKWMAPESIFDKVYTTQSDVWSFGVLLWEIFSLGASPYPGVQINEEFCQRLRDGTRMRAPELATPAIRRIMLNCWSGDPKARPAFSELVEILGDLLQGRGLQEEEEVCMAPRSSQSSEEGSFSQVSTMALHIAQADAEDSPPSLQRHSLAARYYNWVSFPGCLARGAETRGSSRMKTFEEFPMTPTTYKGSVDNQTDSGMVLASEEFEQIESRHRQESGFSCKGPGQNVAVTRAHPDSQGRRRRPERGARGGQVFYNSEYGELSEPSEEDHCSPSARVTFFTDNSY
Sequence of UniProt P06733 (P06733 whole entry, looked up): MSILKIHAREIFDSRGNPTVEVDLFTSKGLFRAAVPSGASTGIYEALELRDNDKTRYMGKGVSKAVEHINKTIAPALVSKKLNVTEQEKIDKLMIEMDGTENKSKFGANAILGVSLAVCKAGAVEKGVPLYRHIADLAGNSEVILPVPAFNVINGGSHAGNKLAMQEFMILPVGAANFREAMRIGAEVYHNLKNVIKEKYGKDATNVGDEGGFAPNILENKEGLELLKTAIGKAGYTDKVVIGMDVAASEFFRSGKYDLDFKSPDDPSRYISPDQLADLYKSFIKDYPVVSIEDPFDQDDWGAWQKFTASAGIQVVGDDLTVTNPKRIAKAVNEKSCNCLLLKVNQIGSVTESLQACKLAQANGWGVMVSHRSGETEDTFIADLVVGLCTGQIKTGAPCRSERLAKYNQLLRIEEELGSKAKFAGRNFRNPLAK
Sequence of UniProt P11474 (P11474 whole entry, looked up): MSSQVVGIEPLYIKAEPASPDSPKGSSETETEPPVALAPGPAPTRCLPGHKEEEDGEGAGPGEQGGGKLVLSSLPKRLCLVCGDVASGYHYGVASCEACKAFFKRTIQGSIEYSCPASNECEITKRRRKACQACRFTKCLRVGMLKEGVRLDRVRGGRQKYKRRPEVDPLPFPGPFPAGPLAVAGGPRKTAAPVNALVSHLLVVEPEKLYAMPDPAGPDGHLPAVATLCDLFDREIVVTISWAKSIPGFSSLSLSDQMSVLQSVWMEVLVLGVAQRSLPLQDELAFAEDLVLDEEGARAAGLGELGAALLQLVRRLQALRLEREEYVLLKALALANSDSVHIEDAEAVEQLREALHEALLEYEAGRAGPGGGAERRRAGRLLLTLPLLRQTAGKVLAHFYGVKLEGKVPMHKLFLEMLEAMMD
Sequence of UniProt Q9UET6 (Q9UET6 whole entry, looked up): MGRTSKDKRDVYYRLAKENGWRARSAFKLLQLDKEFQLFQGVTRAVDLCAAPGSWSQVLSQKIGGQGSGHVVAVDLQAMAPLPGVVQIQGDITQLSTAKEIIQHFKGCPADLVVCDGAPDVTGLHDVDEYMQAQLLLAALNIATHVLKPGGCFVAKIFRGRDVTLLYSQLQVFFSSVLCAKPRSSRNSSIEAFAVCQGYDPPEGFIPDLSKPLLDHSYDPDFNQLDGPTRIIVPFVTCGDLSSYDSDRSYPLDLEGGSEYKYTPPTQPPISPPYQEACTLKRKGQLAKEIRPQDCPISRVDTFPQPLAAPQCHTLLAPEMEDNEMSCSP
Sequence of UniProt P37268 (P37268 whole entry, looked up): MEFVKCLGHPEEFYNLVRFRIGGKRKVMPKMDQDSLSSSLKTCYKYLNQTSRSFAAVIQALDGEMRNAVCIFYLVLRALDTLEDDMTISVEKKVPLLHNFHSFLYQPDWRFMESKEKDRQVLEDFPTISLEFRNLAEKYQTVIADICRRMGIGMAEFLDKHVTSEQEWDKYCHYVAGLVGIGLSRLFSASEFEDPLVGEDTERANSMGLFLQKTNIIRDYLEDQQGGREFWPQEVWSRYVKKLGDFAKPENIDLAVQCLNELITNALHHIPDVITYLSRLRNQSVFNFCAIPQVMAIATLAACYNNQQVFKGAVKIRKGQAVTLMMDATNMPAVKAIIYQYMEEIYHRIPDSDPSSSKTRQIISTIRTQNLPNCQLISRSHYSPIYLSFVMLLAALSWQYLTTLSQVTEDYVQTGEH
Sequence of UniProt O75477 (O75477 whole entry, looked up): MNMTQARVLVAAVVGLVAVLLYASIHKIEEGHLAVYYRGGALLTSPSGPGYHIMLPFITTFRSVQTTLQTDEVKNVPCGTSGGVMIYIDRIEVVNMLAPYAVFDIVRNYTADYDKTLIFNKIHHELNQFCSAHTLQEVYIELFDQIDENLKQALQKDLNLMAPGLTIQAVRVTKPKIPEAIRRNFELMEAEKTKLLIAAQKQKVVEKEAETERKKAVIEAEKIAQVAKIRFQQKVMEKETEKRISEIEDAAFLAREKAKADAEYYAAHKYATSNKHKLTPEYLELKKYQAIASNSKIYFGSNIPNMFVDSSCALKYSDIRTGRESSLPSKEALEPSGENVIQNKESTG
Sequence of UniProt Q9BXW9 (Q9BXW9 whole entry, looked up): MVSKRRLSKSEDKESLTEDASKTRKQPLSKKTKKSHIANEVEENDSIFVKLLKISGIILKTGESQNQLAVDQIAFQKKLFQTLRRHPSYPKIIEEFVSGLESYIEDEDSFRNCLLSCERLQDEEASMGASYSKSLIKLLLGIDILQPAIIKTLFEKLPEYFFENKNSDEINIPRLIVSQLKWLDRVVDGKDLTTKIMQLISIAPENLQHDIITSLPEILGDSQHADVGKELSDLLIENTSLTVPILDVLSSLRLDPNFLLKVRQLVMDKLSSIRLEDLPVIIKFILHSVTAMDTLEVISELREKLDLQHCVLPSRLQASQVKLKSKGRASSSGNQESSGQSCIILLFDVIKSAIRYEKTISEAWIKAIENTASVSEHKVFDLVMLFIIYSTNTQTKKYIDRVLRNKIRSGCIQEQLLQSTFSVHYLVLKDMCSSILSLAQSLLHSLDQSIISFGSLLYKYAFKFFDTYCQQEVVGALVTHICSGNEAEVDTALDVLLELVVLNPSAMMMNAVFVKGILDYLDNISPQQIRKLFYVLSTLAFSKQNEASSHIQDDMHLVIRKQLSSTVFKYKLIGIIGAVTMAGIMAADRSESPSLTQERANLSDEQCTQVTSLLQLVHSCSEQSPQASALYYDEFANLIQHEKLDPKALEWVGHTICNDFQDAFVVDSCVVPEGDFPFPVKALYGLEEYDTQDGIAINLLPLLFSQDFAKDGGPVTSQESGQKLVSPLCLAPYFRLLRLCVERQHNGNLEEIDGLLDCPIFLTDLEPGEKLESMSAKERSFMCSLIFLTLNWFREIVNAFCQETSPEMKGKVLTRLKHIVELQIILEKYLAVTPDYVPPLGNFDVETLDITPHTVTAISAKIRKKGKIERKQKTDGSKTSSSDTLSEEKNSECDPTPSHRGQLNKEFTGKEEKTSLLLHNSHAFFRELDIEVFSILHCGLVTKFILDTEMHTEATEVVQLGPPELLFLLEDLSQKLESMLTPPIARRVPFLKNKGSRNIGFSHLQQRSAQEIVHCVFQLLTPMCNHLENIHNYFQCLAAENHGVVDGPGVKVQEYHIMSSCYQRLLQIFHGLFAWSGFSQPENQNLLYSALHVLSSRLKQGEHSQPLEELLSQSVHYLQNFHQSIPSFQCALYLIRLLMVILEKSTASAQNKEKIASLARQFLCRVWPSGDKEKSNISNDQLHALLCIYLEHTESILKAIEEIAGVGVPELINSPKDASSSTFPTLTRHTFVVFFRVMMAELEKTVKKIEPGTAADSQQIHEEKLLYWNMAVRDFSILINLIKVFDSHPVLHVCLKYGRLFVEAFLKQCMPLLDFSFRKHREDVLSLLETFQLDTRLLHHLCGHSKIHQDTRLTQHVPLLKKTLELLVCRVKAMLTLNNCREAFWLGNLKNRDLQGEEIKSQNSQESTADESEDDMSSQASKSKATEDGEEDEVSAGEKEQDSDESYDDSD
Sequence of UniProt O43768 (O43768 whole entry, looked up): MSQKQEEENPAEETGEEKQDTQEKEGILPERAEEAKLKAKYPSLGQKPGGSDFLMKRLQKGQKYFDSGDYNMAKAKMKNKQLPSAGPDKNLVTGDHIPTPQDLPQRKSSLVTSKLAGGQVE

Compound in the test: NCC(=O)Nc1ccc(-n2nc(C(F)(F)F)cc2-c2ccc3c(ccc4ccccc43)c2)cc1
Briefly: log2 fold change, soluble protein after heating vs DMSO (PISA); higher = thermal stabilisation; K562 lysate, 10 uM; active = over 0.2 and 3.5 SD of the protein, either way, in both replicates (recomputed). In short, it runs like this: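 K562 pellets were dounce-homogenised in PBS pH 7.4 containing 1 mM MgCl2, and the crude extract, at 1 mg/mL protein, was exposed to 10 μM compound for 30 min. Aliquots were heated for 3 min across 48°C-58°C, pooled, brought to 0.5% NP-40 at 4°C and spun at 21,000xg for 90 min, with the supernatant taken as soluble protein. TMTpro 16plex LC-MS/MS with equalised channel sums quantified that protein. Values are log-two fold changes in thermal stability relative to solvent controls, taken from duplicates.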
Turning to FDFT1 (UniProt P37268), the log2 fold change was -0.004.

As for ERLIN1 (UniProt O75477), the log2 fold change was -0.07.

Take FASTKD2 (UniProt Q9NYY8): the log2 fold change was 0.008.

FTSJ1 isoform 2 (UniProt Q9UET6): the log2 fold change is -0.109.

On to FLT4 (UniProt P35916), for which the log2 fold change was -0.097.

EWSR1 (UniProt H7BY36): the log2 fold change is 0.136.

GC isoform 3 (UniProt P02774): the log2 fold change is -0.058.

In the case of ENSA isoform 3 (UniProt O43768), the log2 fold change was -0.029.

As for ESRRA (UniProt P11474), the log2 fold change was -0.094.

Turning to ELF2 (UniProt Q15723), the log2 fold change was 0.03.

Regarding DYNC1I2 isoform 2 (UniProt Q13409), the log2 fold change is 0.138.

On to EXOC3 (UniProt O60645), for which the log2 fold change is 0.018.

EEF1A1P5 (UniProt Q5VTE0): the log2 fold change is 0.04.

On to EPB41, A0A2R8Y783, for which the log2 fold change was -0.071.

As for ENO1 isoform 2 (UniProt P06733), the log2 fold change is -0.008.

Regarding FANCD2 isoform 1 (UniProt Q9BXW9), the log2 fold change is 0.078.
